Experimental data published in ChEMBL document CHEMBL1961873, “Compounds: GSK PKIS; Assays: Nanosyn kinase panel” (2012).

Tests used:
[1] = target: Protein kinase C gamma type (Homo sapiens) (UniProt P05129); conditions: at 1 µM;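 further: each value is an averaged percent inhibition of the enzyme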
[2] = target: T1, Protein kinase C iota type (Homo sapiens) (UniProt P41743); conditions: at 0.1 µM
T1 sequence (whole entry): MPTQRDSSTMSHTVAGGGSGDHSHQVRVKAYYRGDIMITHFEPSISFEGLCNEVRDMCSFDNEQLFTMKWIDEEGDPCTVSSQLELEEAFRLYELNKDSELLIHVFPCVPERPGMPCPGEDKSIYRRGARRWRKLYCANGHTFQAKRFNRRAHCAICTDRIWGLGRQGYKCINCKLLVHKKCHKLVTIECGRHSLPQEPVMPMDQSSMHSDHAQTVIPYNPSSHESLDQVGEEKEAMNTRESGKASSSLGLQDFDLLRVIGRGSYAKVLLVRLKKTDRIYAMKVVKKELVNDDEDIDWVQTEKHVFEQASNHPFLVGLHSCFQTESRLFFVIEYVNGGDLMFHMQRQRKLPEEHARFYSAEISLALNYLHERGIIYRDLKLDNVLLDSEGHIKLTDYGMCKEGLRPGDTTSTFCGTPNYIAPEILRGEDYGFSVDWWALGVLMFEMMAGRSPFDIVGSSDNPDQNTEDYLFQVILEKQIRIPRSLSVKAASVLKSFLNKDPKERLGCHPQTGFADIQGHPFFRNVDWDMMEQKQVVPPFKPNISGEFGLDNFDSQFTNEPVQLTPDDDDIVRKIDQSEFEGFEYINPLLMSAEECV

[3] = target: T1, Protein kinase C iota type (Homo sapiens); conditions: at 1 µM
[4] = target: Protein kinase C theta type (Homo sapiens) (UniProt Q04759); conditions: at 0.1 µM
[5] = target: Protein kinase C theta type (Homo sapiens) (UniProt Q04759); conditions: at 1 µM
[6] = target: Protein kinase C beta type (Homo sapiens) (UniProt P05771); conditions: at 0.1 µM
[7] = target: Protein kinase C beta type (Homo sapiens) (UniProt P05771); conditions: at 1 µM
[8] = target: T2, Serine/threonine-protein kinase D1 (Homo sapiens) (UniProt Q15139); conditions: at 0.1 µM
T2 sequence (whole entry): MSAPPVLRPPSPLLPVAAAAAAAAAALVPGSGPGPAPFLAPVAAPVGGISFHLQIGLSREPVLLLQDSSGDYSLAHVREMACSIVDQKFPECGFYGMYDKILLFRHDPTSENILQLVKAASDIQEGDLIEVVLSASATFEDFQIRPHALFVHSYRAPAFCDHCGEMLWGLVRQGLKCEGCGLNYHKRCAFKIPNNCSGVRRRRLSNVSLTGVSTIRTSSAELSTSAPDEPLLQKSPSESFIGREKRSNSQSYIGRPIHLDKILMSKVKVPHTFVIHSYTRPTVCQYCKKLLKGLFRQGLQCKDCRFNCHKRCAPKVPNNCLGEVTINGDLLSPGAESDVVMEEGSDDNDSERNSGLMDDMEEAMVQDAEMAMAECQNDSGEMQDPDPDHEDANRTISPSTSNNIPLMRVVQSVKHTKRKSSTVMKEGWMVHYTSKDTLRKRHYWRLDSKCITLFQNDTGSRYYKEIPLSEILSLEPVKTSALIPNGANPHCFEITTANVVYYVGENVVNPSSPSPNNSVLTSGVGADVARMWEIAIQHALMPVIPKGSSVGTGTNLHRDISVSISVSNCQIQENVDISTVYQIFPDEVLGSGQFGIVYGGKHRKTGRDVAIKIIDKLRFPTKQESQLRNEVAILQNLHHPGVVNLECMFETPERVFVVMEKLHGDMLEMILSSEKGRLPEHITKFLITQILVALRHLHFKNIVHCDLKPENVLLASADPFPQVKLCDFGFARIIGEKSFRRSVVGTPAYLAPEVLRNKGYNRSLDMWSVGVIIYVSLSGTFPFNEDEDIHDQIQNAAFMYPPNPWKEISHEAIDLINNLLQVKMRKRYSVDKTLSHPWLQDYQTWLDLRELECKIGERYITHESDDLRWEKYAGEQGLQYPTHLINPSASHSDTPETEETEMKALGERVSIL

[9] = target: T2, Serine/threonine-protein kinase D1 (Homo sapiens); conditions: at 1 µM
[10] = target: T3, Serine/threonine-protein kinase D2 (Homo sapiens) (UniProt Q9BZL6); conditions: at 0.1 µM;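 further: reported percent inhibition values are means, part of the GSK PKIS kinase panel screen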
T3 sequence (whole entry): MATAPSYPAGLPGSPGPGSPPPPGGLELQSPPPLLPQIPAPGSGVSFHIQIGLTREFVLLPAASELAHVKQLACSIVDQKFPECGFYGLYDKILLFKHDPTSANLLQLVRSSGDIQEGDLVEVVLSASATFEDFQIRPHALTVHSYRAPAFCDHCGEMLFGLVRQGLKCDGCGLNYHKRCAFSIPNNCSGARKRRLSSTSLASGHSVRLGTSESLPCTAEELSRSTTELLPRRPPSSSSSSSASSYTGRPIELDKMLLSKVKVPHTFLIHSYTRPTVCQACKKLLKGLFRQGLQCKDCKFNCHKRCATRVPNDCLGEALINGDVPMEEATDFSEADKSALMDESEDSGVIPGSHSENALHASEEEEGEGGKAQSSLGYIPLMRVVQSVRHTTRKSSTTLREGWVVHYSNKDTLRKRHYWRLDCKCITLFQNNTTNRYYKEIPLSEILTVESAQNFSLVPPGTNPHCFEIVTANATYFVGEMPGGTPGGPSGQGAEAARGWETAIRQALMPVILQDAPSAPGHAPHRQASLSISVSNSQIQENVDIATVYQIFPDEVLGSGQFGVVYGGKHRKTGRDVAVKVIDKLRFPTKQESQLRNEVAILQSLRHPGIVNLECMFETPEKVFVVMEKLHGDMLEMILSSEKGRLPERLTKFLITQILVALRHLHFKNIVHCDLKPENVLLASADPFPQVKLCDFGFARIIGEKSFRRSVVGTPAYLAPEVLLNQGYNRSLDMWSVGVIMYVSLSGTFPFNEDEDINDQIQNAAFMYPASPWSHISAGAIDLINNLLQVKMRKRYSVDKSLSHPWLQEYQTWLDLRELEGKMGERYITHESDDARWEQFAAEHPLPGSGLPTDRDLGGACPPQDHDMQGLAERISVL

Protein kinase C theta type (Homo sapiens), sequence (Q04759 whole entry, looked up): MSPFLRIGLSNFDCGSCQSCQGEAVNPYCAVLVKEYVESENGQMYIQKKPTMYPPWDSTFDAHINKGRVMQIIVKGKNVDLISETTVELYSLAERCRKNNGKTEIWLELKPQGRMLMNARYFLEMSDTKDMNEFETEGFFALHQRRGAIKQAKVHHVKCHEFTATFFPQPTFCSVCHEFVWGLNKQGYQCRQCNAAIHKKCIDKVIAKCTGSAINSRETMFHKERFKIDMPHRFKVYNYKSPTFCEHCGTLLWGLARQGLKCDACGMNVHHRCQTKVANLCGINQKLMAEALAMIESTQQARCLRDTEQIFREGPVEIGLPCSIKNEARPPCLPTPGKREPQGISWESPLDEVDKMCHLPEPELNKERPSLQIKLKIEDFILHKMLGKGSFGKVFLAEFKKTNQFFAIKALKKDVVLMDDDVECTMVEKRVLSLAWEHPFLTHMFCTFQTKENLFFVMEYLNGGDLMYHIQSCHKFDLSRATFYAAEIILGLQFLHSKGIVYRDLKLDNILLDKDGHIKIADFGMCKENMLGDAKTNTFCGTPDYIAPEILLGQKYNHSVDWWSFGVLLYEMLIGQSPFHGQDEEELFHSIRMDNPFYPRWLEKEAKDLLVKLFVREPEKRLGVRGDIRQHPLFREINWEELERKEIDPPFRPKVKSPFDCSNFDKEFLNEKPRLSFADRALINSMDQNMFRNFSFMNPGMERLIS
Protein kinase C beta type (Homo sapiens), sequence (P05771 2-671 limits assumed): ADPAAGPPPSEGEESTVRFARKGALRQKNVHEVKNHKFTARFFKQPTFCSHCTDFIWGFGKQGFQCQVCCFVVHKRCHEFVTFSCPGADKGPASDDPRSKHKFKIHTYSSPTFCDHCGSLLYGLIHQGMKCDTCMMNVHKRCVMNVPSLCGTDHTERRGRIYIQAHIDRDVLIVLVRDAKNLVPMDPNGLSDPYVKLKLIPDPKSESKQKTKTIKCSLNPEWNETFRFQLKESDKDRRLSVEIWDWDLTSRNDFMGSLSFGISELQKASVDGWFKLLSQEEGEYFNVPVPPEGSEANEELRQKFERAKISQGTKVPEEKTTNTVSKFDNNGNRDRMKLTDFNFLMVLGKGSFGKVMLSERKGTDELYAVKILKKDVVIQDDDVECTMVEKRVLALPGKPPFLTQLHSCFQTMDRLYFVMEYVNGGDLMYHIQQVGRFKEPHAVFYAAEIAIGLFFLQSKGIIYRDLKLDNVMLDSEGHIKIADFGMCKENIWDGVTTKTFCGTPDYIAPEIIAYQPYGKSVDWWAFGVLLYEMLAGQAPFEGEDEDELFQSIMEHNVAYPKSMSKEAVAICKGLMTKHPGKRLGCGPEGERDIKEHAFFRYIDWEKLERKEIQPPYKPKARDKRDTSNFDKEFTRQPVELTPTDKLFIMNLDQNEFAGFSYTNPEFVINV

SMILES	inhibition [1] [%]	inhibition [2] [%]	inhibition [3] [%]	inhibition [4] [%]	inhibition [5] [%]	inhibition [6] [%]	inhibition [7] [%]	inhibition [8] [%]	inhibition [9] [%]	inhibition [10] [%]
Fc1ccc(-c2ncn(C3CCNCC3)c2-c2ccnc(Oc3ccccc3)n2)cc1	2.28	0.81	1.84	1.21	1.59	1.22	5.65	-1.04	0.79	-1.14
COc1cccc(COc2cc(-n3cnc4ccccc43)sc2C(N)=O)c1	3.94	-0.74	-0.85	1.23	1.18	0.72	1.77	0.37	1.82	1.64
CCn1c(-c2nonc2N)nc2c(C#CC(C)(C)O)ncc(OCC3CCNCC3)c21	39.9	-0.7	13.5	21.5	65.5	8.97	37.6	-0.45	6.01	-0.27
NS(=O)(=O)c1ccc(N/C=C2\C(=O)Nc3ccc4ncsc4c32)cc1	5.52	1.93	2.78	3.02	6.57	1.34	3.28	22.4	67.3	16.3
CCn1c(-c2nonc2N)nc2c(C#CCN)ncc(OCCCN)c21	4.01	2.51	16.5	6.73	38.6	4.07	12	-1.16	-3.02	-2.14
Cc1cc(-c2ccco2)cc(C)c1/C=C/c1cncc(-c2nn[nH]n2)c1	1.85	0.32	-0.83	0.29	-0.04	-0.04	-0.06	0.58	2.09	0.97
CCn1c(-c2nonc2N)nc2c(C#CC(C)(C)O)nc(O[C@@H](CN)c3ccccc3)cc21	81.1	3.68	26.4	73.5	84.8	49.2	80.5	8.23	61.6	9.02
Nc1nonc1-c1nc2cnccc2n1C1CCCCC1	49	-0.01	4.76	10.3	55.2	6.66	33.7	-0.73	2.75	-1.07
CCn1c(-c2nonc2N)nc2c(C#CC(C)(C)O)ncc(OC[C@@H]3CCCN3)c21	44.6	0.62	11.4	30	72.3	7.63	37.1	2.68	19.2	4.02
COc1cccc(-n2ncc3c(N/N=C/c4ccncc4)ncnc32)c1	7.85	3.39	13.1	2.97	5.71	2.37	9.57	4.37	10.1	4.75
NS(=O)(=O)c1ccc(-c2ccc3c(NC(=O)C4CC4)n[nH]c3c2)cc1	0.37	1.06	3.22	1.13	-0.43	0.67	1.78	1.17	1.47	1.52
NC(=O)c1sc(-n2cnc3cc(C(F)(F)F)ccc32)cc1OCc1ccccc1Br	2.52	0.97	0.63	0.18	0.55	0.4	0.57	1.33	1.94	1.96
COc1cc2c(cc1Nc1nc(Nc3ccsc3C(N)=O)c3cc[nH]c3n1)N(C(=O)CN(C)C)CCC2		-0.4	-0.5	4.39	10.2	-1.27	2.49	3.95	19.8	12.2
COc1cc(C=NNc2ncnc3c2cnn3Cc2ccccc2)ccc1O	2.96	-1.06	-0.54	-1.05	1.99	-1.09	1.44	-4.01	-1.69	-3.31
